{"source": "paper PMC12820563", "about": "“FoxP3 forms a head-to-head dimer in vivo and stabilizes its multimerization on adjacent microsatellites”", "note": "In all, about 16,000 sequences were measured (“rpm ratio (pull-down/input)”: median about 0.94, highest 2% from about 1.7 on). For the sample, the highest values were picked, then their nearest neighbours and some sequences at random.", "data": [{"molecular_target": "T1, MBP-FoxP1dN (Mus musculus, UniProt P58462 326-579)", "T1 sequence": "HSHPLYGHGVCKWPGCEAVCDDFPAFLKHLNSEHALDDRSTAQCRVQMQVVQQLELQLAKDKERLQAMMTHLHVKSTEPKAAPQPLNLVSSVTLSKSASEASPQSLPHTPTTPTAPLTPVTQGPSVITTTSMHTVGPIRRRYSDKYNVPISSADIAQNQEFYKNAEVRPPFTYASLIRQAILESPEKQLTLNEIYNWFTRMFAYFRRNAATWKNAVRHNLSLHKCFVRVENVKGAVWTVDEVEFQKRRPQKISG", "experiment": "PD-seq (MBP pull-down with sequencing); 20 mM Tris-HCl pH 7.5, 100 mM NaCl, 1.5 mM MgCl2, 0.4 uM protein, 0.1 uM dsDNA library, 30 min, room temperature, amylose pull-down; high values mean tight binding", "settings": "protein: recombinant; tags: His6-MBP; chain copies: 2; dsDNA, one strand shown", "method_in_brief": "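Protein and DNA were mixed at 0.4 µM and 0.1 µM and held for 30 min at room temperature in Tris pH 7.5 buffer with NaCl and MgCl2; the protein was a His6-MBP-tagged, N-terminally truncated mouse FoxP3 or FoxP1 fragment from E. coli, and the DNA a Klenow-filled double-stranded degenerate library. Amylose resin captured the complexes, which were washed three times. Binding is read as reads-per-million enrichment of pull-down versus input after Illumina sequencing, with replicates pooled.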", "values": [{"sequence": "GATGATTGTTCTCCCAGCTGATGAATTTTCTGTGTCGAGTAAACAAATTTTCCTAATCTTTCTGTTCAAGCGCCATCTAC", "binding signal": "0.968 RPM ratio (pull-down/input)"}, {"sequence": "GATGATTGTTCTCCCAGCTGATGAATTGACGCGGTCGAGTAAACAAATTTTCCTAATCTTTCTGTTCAAGCGCCATCTAC", "binding signal": "1.01 RPM ratio (pull-down/input)"}, {"sequence": "GATGATTGTTCTCCCAGCTGATGAATTGGTATTCTCGAGTAAACAAATTTTCCTAATCTTTCTGTTCAAGCGCCATCTAC", "binding signal": "1.02 RPM ratio (pull-down/input)"}, {"sequence": "GATGATTGTTCTCCCAGCTGATGAATTATACCTCTCGAGTAAACAAATTTTCCTAATCTTTCTGTTCAAGCGCCATCTAC", "binding signal": "0.896 RPM ratio (pull-down/input)"}, {"sequence": "GATGATTGTTCTCCCAGCTGATGAATTATGTTGTTCGAGTAAACAAATTTTCCTAATCTTTCTGTTCAAGCGCCATCTAC", "binding signal": "2.67 RPM ratio (pull-down/input)"}, {"sequence": "GATGATTGTTCTCCCAGCTGATGAATTGTTGGTATCGAGTAAACAAATTTTCCTAATCTTTCTGTTCAAGCGCCATCTAC", "binding signal": "1.92 RPM ratio (pull-down/input)"}, {"sequence": "GATGATTGTTCTCCCAGCTGATGAATTCGGACCGTCGAGTAAACAAATTTTCCTAATCTTTCTGTTCAAGCGCCATCTAC", "binding signal": "0.773 RPM ratio (pull-down/input)"}, {"sequence": "GATGATTGTTCTCCCAGCTGATGAATTAGATTTATCGAGTAAACAAATTTTCCTAATCTTTCTGTTCAAGCGCCATCTAC", "binding signal": "1.13 RPM ratio (pull-down/input)"}, {"sequence": "GATGATTGTTCTCCCAGCTGATGAATTCGATCCGTCGAGTAAACAAATTTTCCTAATCTTTCTGTTCAAGCGCCATCTAC", "binding signal": "0.886 RPM ratio (pull-down/input)"}, {"sequence": "GATGATTGTTCTCCCAGCTGATGAATTTCTGTGATCGAGTAAACAAATTTTCCTAATCTTTCTGTTCAAGCGCCATCTAC", "binding signal": "1.02 RPM ratio (pull-down/input)"}, {"sequence": "GATGATTGTTCTCCCAGCTGATGAATTGATGTTGTCGAGTAAACAAATTTTCCTAATCTTTCTGTTCAAGCGCCATCTAC", "binding signal": "2.52 RPM ratio (pull-down/input)"}, {"sequence": "GATGATTGTTCTCCCAGCTGATGAATTTGTTATGTCGAGTAAACAAATTTTCCTAATCTTTCTGTTCAAGCGCCATCTAC", "binding signal": "1.55 RPM ratio (pull-down/input)"}, {"sequence": "GATGATTGTTCTCCCAGCTGATGAATTGTTGATCTCGAGTAAACAAATTTTCCTAATCTTTCTGTTCAAGCGCCATCTAC", "binding signal": "2.06 RPM ratio (pull-down/input)"}, {"sequence": "GATGATTGTTCTCCCAGCTGATGAATTGTATTGTTCGAGTAAACAAATTTTCCTAATCTTTCTGTTCAAGCGCCATCTAC", "binding signal": "2.26 RPM ratio (pull-down/input)"}, {"sequence": "GATGATTGTTCTCCCAGCTGATGAATTATTGTGTTCGAGTAAACAAATTTTCCTAATCTTTCTGTTCAAGCGCCATCTAC", "binding signal": "2.1 RPM ratio (pull-down/input)"}, {"sequence": "GATGATTGTTCTCCCAGCTGATGAATTATATAAATCGAGTAAACAAATTTTCCTAATCTTTCTGTTCAAGCGCCATCTAC", "binding signal": "1.16 RPM ratio (pull-down/input)"}, {"sequence": "GATGATTGTTCTCCCAGCTGATGAATTGCCAATGTCGAGTAAACAAATTTTCCTAATCTTTCTGTTCAAGCGCCATCTAC", "binding signal": "0.943 RPM ratio (pull-down/input)"}, {"sequence": "GATGATTGTTCTCCCAGCTGATGAATTCCTCAAGTCGAGTAAACAAATTTTCCTAATCTTTCTGTTCAAGCGCCATCTAC", "binding signal": "0.819 RPM ratio (pull-down/input)"}, {"sequence": "GATGATTGTTCTCCCAGCTGATGAATTGTTGCAATCGAGTAAACAAATTTTCCTAATCTTTCTGTTCAAGCGCCATCTAC", "binding signal": "1.87 RPM ratio (pull-down/input)"}, {"sequence": "GATGATTGTTCTCCCAGCTGATGAATTTGATGTGTCGAGTAAACAAATTTTCCTAATCTTTCTGTTCAAGCGCCATCTAC", "binding signal": "1.16 RPM ratio (pull-down/input)"}, {"sequence": "GATGATTGTTCTCCCAGCTGATGAATTCCCTTTCTCGAGTAAACAAATTTTCCTAATCTTTCTGTTCAAGCGCCATCTAC", "binding signal": "0.783 RPM ratio (pull-down/input)"}, {"sequence": "GATGATTGTTCTCCCAGCTGATGAATTTTTAGTATCGAGTAAACAAATTTTCCTAATCTTTCTGTTCAAGCGCCATCTAC", "binding signal": "1.02 RPM ratio (pull-down/input)"}, {"sequence": "GATGATTGTTCTCCCAGCTGATGAATTATTTGTGTCGAGTAAACAAATTTTCCTAATCTTTCTGTTCAAGCGCCATCTAC", "binding signal": "2.12 RPM ratio (pull-down/input)"}, {"sequence": "GATGATTGTTCTCCCAGCTGATGAATTTGGGTAATCGAGTAAACAAATTTTCCTAATCTTTCTGTTCAAGCGCCATCTAC", "binding signal": "1.27 RPM ratio (pull-down/input)"}, {"sequence": "GATGATTGTTCTCCCAGCTGATGAATTTGCGATATCGAGTAAACAAATTTTCCTAATCTTTCTGTTCAAGCGCCATCTAC", "binding signal": "1.19 RPM ratio (pull-down/input)"}, {"sequence": "GATGATTGTTCTCCCAGCTGATGAATTATCTGTGTCGAGTAAACAAATTTTCCTAATCTTTCTGTTCAAGCGCCATCTAC", "binding signal": "1.03 RPM ratio (pull-down/input)"}, {"sequence": "GATGATTGTTCTCCCAGCTGATGAATTTTGCGCGTCGAGTAAACAAATTTTCCTAATCTTTCTGTTCAAGCGCCATCTAC", "binding signal": "1.04 RPM ratio (pull-down/input)"}, {"sequence": "GATGATTGTTCTCCCAGCTGATGAATTGACTTCTTCGAGTAAACAAATTTTCCTAATCTTTCTGTTCAAGCGCCATCTAC", "binding signal": "0.996 RPM ratio (pull-down/input)"}, {"sequence": "GATGATTGTTCTCCCAGCTGATGAATTTAGGACGTCGAGTAAACAAATTTTCCTAATCTTTCTGTTCAAGCGCCATCTAC", "binding signal": "0.956 RPM ratio (pull-down/input)"}, {"sequence": "GATGATTGTTCTCCCAGCTGATGAATTTTTATATTCGAGTAAACAAATTTTCCTAATCTTTCTGTTCAAGCGCCATCTAC", "binding signal": "1.1 RPM ratio (pull-down/input)"}, {"sequence": "GATGATTGTTCTCCCAGCTGATGAATTTTTTTTATCGAGTAAACAAATTTTCCTAATCTTTCTGTTCAAGCGCCATCTAC", "binding signal": "0.958 RPM ratio (pull-down/input)"}, {"sequence": "GATGATTGTTCTCCCAGCTGATGAATTGTCGTCGTCGAGTAAACAAATTTTCCTAATCTTTCTGTTCAAGCGCCATCTAC", "binding signal": "1.05 RPM ratio (pull-down/input)"}, {"sequence": "GATGATTGTTCTCCCAGCTGATGAATTTTGTATTTCGAGTAAACAAATTTTCCTAATCTTTCTGTTCAAGCGCCATCTAC", "binding signal": "1.42 RPM ratio (pull-down/input)"}, {"sequence": "GATGATTGTTCTCCCAGCTGATGAATTGTCCACATCGAGTAAACAAATTTTCCTAATCTTTCTGTTCAAGCGCCATCTAC", "binding signal": "1.33 RPM ratio (pull-down/input)"}, {"sequence": "GATGATTGTTCTCCCAGCTGATGAATTTTTGTGTTCGAGTAAACAAATTTTCCTAATCTTTCTGTTCAAGCGCCATCTAC", "binding signal": "1.95 RPM ratio (pull-down/input)"}, {"sequence": "GATGATTGTTCTCCCAGCTGATGAATTGAGCGTGTCGAGTAAACAAATTTTCCTAATCTTTCTGTTCAAGCGCCATCTAC", "binding signal": "0.844 RPM ratio (pull-down/input)"}, {"sequence": "GATGATTGTTCTCCCAGCTGATGAATTGTTGTGCTCGAGTAAACAAATTTTCCTAATCTTTCTGTTCAAGCGCCATCTAC", "binding signal": "2.06 RPM ratio (pull-down/input)"}]}]}
